Each structure is given as a SMILES string. Activity calls are given as the source filed them.

This experiment in a line: plasmodial surface anion channel blockers, osmotic lysis – cell-based, P. falciparum Indochina, OD700, 1 h, primary screen (AID 1154). The settings on record: P. falciparum Indochina infected RBC osmotic lysis, higher = more signal, called active from +8 up or from −8 down.
As for `Cn1cccc1C(O)C1C=CC2C(=O)N(c3ccccc3)C(=O)C2N1Nc1ccccc1` (stereo unspecified), the z-score was 2.42 (inactive).
With `CCOC(=O)C=Cc1cccc(C)c1O`, the z-score is 9 (active).
As for `COC(=O)C1=CC(CCCO)=CC(c2cccs2)N(Cc2cccc(OC(F)(F)F)c2)C=C1C(=O)OC` (stereo unspecified), the figure is 4.92 (inactive); as for `[N-]=[N+]=Nc1ccccc1[C@@H]1OC(c2ccc(OCCCO)cc2)=N[C@]1(Cc1ccccc1)C(=O)N1CCCCC1`, 32.6 (active); as for `C=CCNC(=O)[C@@H]1[C@H]2C(=O)O[C@H](c3ccccc3)[C@H](c3ccccc3)N2[C@H](c2ccc(O)cc2)[C@@]12C(=O)N(C(=O)OCCOC)c1ccc(C#CC3=CCCCC3)cc12`, 1.78 (inactive).
As for `CCOC(=O)C[C@H]1[C@H](OC(=O)c2cc3ccccc3oc2=O)[C@@H](NC(=O)CC(C)C)c2cc(OCCCO)ccc2N1C(=O)c1ccc2ccccc2n1`, the figure is 9.02 (active); as for `NCCCCCNC(=O)[C@@H]1C[C@@H]2C(=O)N[C@@H](CCCCN)C(=O)N2[C@@H]1c1ccc(O)cc1`, 3.95 (inactive); as for `CC(C)C(CO)N1C(=O)[C@@H]2C3C(=O)OCCC/C=C\[C@H]3OC23C=CCN(Cn2nnc4ccccc42)C(=O)[C@@H]13` (stereo partly specified), 0.897 (inactive).
With `[N-]=[N+]=NCc1ccccc1C[C@@]1(C(N)=O)N=C(c2ccc(OCCCO)cc2)O[C@@H]1c1ccccc1`, the z-score was 27.2 (active).
To `CCOC(=O)C[C@H]1[C@H](OC(=O)c2ccc(C(=O)c3ccccc3)cc2)[C@@H](NC(=O)CC(C)C)c2cc(OCCCO)ccc2N1C(=O)c1ccccc1` belongs 1.06 (inactive); to `CC(C)[Si](C#C[Si](C(C)C)(C(C)C)C(C)C)(O[C@H](c1ccccc1)c1cn(Cc2ccccc2)nn1)C(C)C`, 0.62 (inactive).
As for `COC(=O)C/C=C/C[C@]1(O)C(=O)N(C)c2ccccc21`, the figure is -0.526 (inactive); as for `CN1C(=O)C2C=CC(C(O)c3cccn3C)N(Nc3ccc([N+](=O)[O-])cc3[N+](=O)[O-])C2C1=O` (stereo unspecified), 0.627 (inactive); as for `C=CCN1Cc2ccccc2[C@@H]2OC(c3ccc(OCCCO)cc3)=N[C@]2(CC=C)C1=O`, 22.5 (active).
As for `CCCC=C(CCC)[C@@H](NP(=O)(c1ccccc1)c1ccccc1)c1ccc(-c2ccccc2)cc1`, the figure is 3.5 (inactive); as for `C=C(COC)C(=O)CC[C@@H](OC(C)=O)c1cccc(OCCO)c1`, 4.13 (inactive); as for `CCOC(=O)C1=CC[C@@H](c2ccccc2F)N(S(=O)(=O)c2ccc(C)cc2)[C@H]1c1ccccc1`, 0.353 (inactive).
As to `O=C1O[C@H](c2ccccc2)[C@H](c2ccccc2)N2[C@H]1[C@@H](C(=O)O)[C@]1(C(=O)Nc3ccc(C#CCCO)cc31)[C@H]2c1ccccc1OCCO`, the z-score is 0.396 (inactive).
To `COc1cc2c(cc1O)C(C1CC1)N(C)CC2` (stereo unspecified) belongs 1.79 (inactive); to `COC(=O)[C@@]1(Cc2ccc(OC)cc2)[C@H]2c3cc(C(=O)N4CCCC4)n(CCO)c3C[C@H]2CN1C(=O)c1ccccc1`, 2.85 (inactive).
As to `[N-]=[N+]=Nc1ccccc1C[C@]1(C(=O)N2CCOCC2)COC(c2ccc(OCCCO)cc2)=N1`, the z-score is 24.6 (active).
As for `O=C1C2C=CC(C(O)c3ccco3)N(Nc3ccccc3F)C2C(=O)N1c1ccccc1` (stereo unspecified), the figure is 0.188 (inactive); as for `CCCCCN1CC=CC23O[C@@H]4/C=C\CCCOC(=O)C4[C@H]2C(=O)N(C(C)CO)[C@@H]3C1=O` (stereo partly specified), 1.47 (inactive); as for `COC(=O)c1c(CC[C@@H](CO)NC(=O)N2CCC[C@H]2Cn2cc(C3(O)CCCCC3)nn2)oc(C(C)=O)c1C(=O)OC`, 1.35 (inactive).
For `CCCCNC(=O)c1ccc(C#CC(C)(C)C)c(OC(C)=O)c1`, the z-score was 4.63 (inactive).
Regarding `COc1ccccc1CN1C(=O)c2ccccc2[C@](Cc2ccccc2I)(C(=O)O)[C@@H]1c1ccc(CO)cc1`, the z-score was 5.55 (inactive).

(Values after PubChem BioAssay.)
